High-throughput results as filed in PubChem.
SW480 rereplic: inducers of DNA re-replication in SW480 colon cancer cells | SW480 DNA re-replication, Hoechst DNA content imaging, 48 h | Potency, µM (top dose mostly 46.1 µM), hits mostly activators | 340,000 tested, 1.8% active | AID 624297; also: nearly all actives have a fitted effect of over 55% in size
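Cells (250 per well) received 23 nL compound or DMSO by pin tool and were kept 48 hr at 37 C, 5% CO2. Nuclei were then stained with Hoechst for 40 min and scanned for DNA content.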
MCF10A rereplic: inducers of DNA re-replication in MCF 10A breast cells. MCF 10A DNA re-replication, Hoechst nuclear intensity, 48 h. Potency, µM (titrated, usually from 46.1 µM), hits mostly activators. 350,000 tested, 2.9% active. AID 624296; also: nearly all actives have a fitted effect of over 50% in size
TDP1 cell noCPT: qHTS for Inhibitors of human tyrosyl-DNA phosphodiesterase 1 (TDP1): qHTS in cells in absence of CPT; Potency, µM (highest dose often 46.2 µM), usual class: inhibitors; 420,000 tested, 15% active; DT40 Tdp1-/- hTDP1 cells, no CPT, ATP luminescence, 48 h; also: nearly all actives have a fitted effect of over 55% in size
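Camptothecin absent (DMSO only). Human TDP1-complemented DT40 knockout cells, 400 cells/well, 37 °C for minimum 48 hr; ATP measured via CellTiter-Glo, 30 min dark incubation, luminescence.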
IL1B secr inh: inhibitors of inflammasome signaling (IL-1 beta secretion) | THP-1 LPS/ATP IL-1B secretion, AlphaLISA, 16 h; active compounds read low | activity change, % at 57.5 µM | 360,000 tested, 4.7% active; in the data active = activity change below about -50%; inconclusive = mostly about -30% to -49%
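THP-1 cells pretreated 1 hr with compounds (up to 57.5 uM final), then stimulated with LPS (250 ng/mL final) plus ATP (1.25 mM final); secreted IL-1B measured by AlphaLISA after 16 hr, decreased signal indicating inhibition.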
TDP1 cell CPT: growth inhibition of DT40 Tdp1-/-;hTDP1 cells with camptothecin (screen for TDP1 inhibitors) | 420,000 tested, 12% active | Potency, µM (top dose mostly 46.2 µM), most hits filed as inhibitors | chicken DT40 Tdp1-/-;hTDP1 cells + 20 nM CPT, ATP luminescence, 48 h | AID 686979; also: nearly all actives have a fitted effect of over 55% in size
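Chicken DT40 Tdp1-/- cells stably complemented with human TDP1 were seeded at 400 cells/well in medium containing 20 nM camptothecin, exposed to pin-transferred compounds, and grown at 37 °C for at least 48 hr. Viability was read as ATP luminescence.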
Chronic BCR inh: inhibitors of chronic active B-cell receptor signaling | ABC-DLBCL IkBa-CBG/CBR reporter, luminescence ratio, 4 h | Potency, µM (series often up to 46.1 µM), hits mostly inhibitors | 340,000 tested, 0.05% active | AID 493014; active = well fitted inhibition curve with a large enough effect in the signal ratio, with a control signal flat, not every such curve was filed as active; inconclusive = small, poorly fitted or top-dose-only effect, or effect the other way, or a change in a side signal; the % refers to the signal ratio
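TMD8 human ABC-DLBCL cells with doxycycline-inducible IκBα–green luciferase fusion and unfused red luciferase, in 0.5% FBS medium; compounds up to 46 uM, 4 h at 37C. Green/red luminescence ratio, filter-overlap corrected, fitted to concentration-response curves.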
Hits are given with their value; – = inactive; ? = inconclusive; · = no result given; [ ] = dose if it differs, or a comment. Compounds with a hit are over-represented: about 19% of the library has one in this group of screens. Unless noted, calls follow the shape of the dose curve; as a rule, active = well fitted curve in the direction sought with a large enough effect; inconclusive = small, poorly fitted or top-dose-only effect, or another doubt; inactive = no such curve, though single readings can be large; an effect the other way counts as inactive or inconclusive.

SMILES	SW480 rereplic	MCF10A rereplic	TDP1 cell noCPT	IL1B secr inh	TDP1 cell CPT	Chronic BCR inh
Cc1cc(O)c2c(c1)O[C@@]1(C)CC[C@H]3C(C)(C)CCCC34CO[C@@H]2[C@H]41 (some centres undefined)	·	·	16.8µM	·	?	·
COc1ccc(S(=O)(=O)N2CCOCC2)cc1NC(=O)Cc1coc2cc(C)c(C)cc12	–	–	–	–	–	–
COc1ccc(C2CC(c3ccccc3)=NN2C(=O)CCC(=O)O)cc1 (centres undefined)	–	–	–	–	–	–
CCC(=O)c1ccc(N2CCN(C(=O)c3cccc(F)c3)CC2)c(F)c1	–	–	13µM	–	?	–
C[C@H]1CN([C@@H](C)CO)C(=O)CCCn2nncc2CO[C@H]1CN(C)S(=O)(=O)c1ccccc1	·	·	–	–	–	·
COc1ccc(-n2cnc3c(sc4nc(N5CCOCC5)c5c(c43)CCCC5)c2=O)cc1	–	–	23µM	–	18µM	–
CCc1ccc(N2CC(C(=O)Nc3ccccc3N3CCCC3)CC2=O)cc1 (centres undefined)	·	·	12µM	–	12µM	·
Cc1ccc(-c2nnc(Nc3ccc(O)cc3)c3ccccc23)cc1S(=O)(=O)NC(C)(C)CO	·	·	8.2µM	·	16.4µM	·
CCCCn1c(N)c(N(C(=O)CSc2nnc(C)n2-c2ccccc2)C2CCCC2)c(=O)[nH]c1=O	–	–	–	–	–	?
CN(/N=C/c1cccnc1)c1cnn(-c2ccc(F)c(Cl)c2)c(=O)c1Cl	–	–[0.0737 µM]	–	–	–	–
CC(=O)OC1C=C[C@]2(C)C(CC(OC(C)=O)[C@@]3(C)C4=CC(=O)OC(c5ccoc5)[C@]4(C)CCC23)C1(C)C (some centres undefined)	·	·	21µM	·	?	·
c1ccc(COc2ncnc3c2ncn3CCCN2CCN(Cc3cccc4ccccc34)CC2)cc1	·	·	9.2µM	–	?	·
CCOc1ccc(OCC(=O)Nc2cc(Cl)ccc2-n2cncn2)cc1	·	·	?	–	?	·
CCc1ccc(/C=C2\SC(=S)N(CCC(=O)N3CCN(C)CC3)C2=O)cc1	?	–	?	–	–	?
COc1ccc(CC(=O)NCCc2csc3nc(-c4ccccc4F)nn23)cc1	·	·	–	·	?	·
CC(=O)Nc1ccccc1-c1nc(CNC(=O)c2ccc(F)c(F)c2)c(C)o1	·	·	–	·	–	·
O=C(Nc1ccccc1[N+](=O)[O-])c1csnn1	·	·	–	·	–	·
O=C(/C=C/c1cccc(O)c1)c1ccc(N2CCOCC2)cc1	?	–	15µM	-94	?	?
Cc1sc(NC(=O)CN(Cc2ccc(F)cc2)C(=O)C(C)(C)C)c(C(N)=O)c1C	–	–	8.2µM	–	13µM	–
C[C@H]1CN([C@@H](C)CO)C(=O)CCCn2nncc2CO[C@@H]1CN(C)Cc1ccc(-c2ccccc2)cc1	·	·	10.3µM	–	9.2µM	·
CCN(CC)CCCC(C)NC(=O)c1cc(=O)c2ccccc2o1 (centres undefined)	–	–	–	–	–	–
CC(=O)O[C@@H]1C[C@H]2C(C)(C)C(=O)C=C[C@]2(C)[C@H]2CC[C@@]3(C)[C@H](c4ccoc4)OC(=O)[C@H]4O[C@]43[C@@]21C	4.1µM	?	?	–	?	–
Cc1nc2ccc(C(=O)N(C)Cc3ccco3)cn2c1N(C)CC1CCCCC1	·	·	13µM	–	18µM	·
O=C(O)COc1ccc(S(=O)(=O)N2CCCC2)cc1	–	–	–	–	–	–
COc1ccc(OC)c(/C=N/NC(=O)CNC(=O)c2ccc(S(=O)(=O)N3CCOCC3)cc2)c1	–	–	–	–	–	–
SMILES	SW480 rereplic	MCF10A rereplic	TDP1 cell noCPT	IL1B secr inh	TDP1 cell CPT	Chronic BCR inh
O=C(Cc1ccccc1)N1CCN(c2ccc([N+](=O)[O-])cc2)CC1	–	–	?	–	?	–
CCc1nc2ccc(C(=O)Nc3cccc(OCC(=O)N(C)C)c3)cn2c1N(CCC(C)C)CCN(C)C	·	·	–	?	–	·
O=C1CCCN1CCCN=c1c([N+](=O)[O-])nn(-c2ccc(Cl)cc2)n1O	?	?	6.5µM	–	3.3µM	?
COC(=O)[C@@H](NC(=O)C1CCCN(c2nc(C)c3ccc(C)cc3n2)C1)C(C)C (some centres undefined)	·	·	?	·	–[9.04 µM]	·
O=C(Cn1nc(Cc2ccncc2)c2ccccc2c1=O)Nc1cccc(C(F)(F)F)c1	·	·	23.1µM	·	?	·
COc1cccc(CC(=O)Nc2ncc(C)s2)c1	–	–	14.6µM	–	8.2µM	?
COCCn1c(SCC(=O)Nc2ccc(F)cc2)nc2ccccc2c1=O	–	–	?	?	?	–
